Assay in all cases: NCI-60 one-dose screen, 48 h (100 = growth as untreated, 0 = no growth, -100 = all killed)
Test [1] concerns DU-145 prostate. The note with it: 10 µM unless noted.
In test [2] the test system is K-562 leukemia. The note with it: 10 µM unless noted.
Test [3] has as its system MALME-3M melanoma. Conditions: 10 µM unless noted.
The test system of test [4] is MDA-MB-231 breast. The note with it: 10 µM unless noted.
In test [5] the test system is SF-268 CNS. The note with it: 10 µM unless noted.
Test [6] concerns SF-295 CNS. Conditions: 10 µM unless noted.
In test [7] the test system is SF-539 CNS. The note with it: 10 µM unless noted.
The test system of test [8] is M14 melanoma. Conditions: 10 µM unless noted.
In test [9] the test system is UACC-257 melanoma. Conditions: 10 µM.

The structures appear in SMILES notation. This is part of a sample that, as a whole, favours compounds with a hit. Of some 83,000 tested, about 20% had one in any assay.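 Assay: single dose, 48 h. Readout: percent growth (0 = no net growth; negative = cell death). Active: <10.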 Unmarked numbers belong to inactive results. Active and inactive are the calls of the source.

Consider `CCCCCCCCCCCCCCCCCCOc1cccc(CCOP(=O)(O)OCC[N+](C)(C)C)c1`, for which the growth in [1] was 95.9%; in test [2], 116%; in test [3] it was 101%; in [4], 95.5%; in [5] it was 68%; in test [6] it was 87.2%. The growth in test [7] was 95.1%; in test [8], 93.4%.

Turning to `Cc1cc(Nc2nc(-c3ccncc3)nc3ccccc23)n[nH]1`, the growth in test [1] is 79.7%; in [2], 38.1%; in test [3], 88.8%; in [4], 84.1%; in test [5], 70.1%; in test [6], 69.9%. The values for the growth in [7], in test [9] and in [8] were 59.5%, 90% and 65.7%, respectively.

`Cc1cc(Nc2nc(-c3ccc(F)cc3)nc3ccccc23)n[nH]1`: the growth was 77.1% in [1]; 36.6% in test [2]; 57% in [3]; 78.7% in test [4]; 63.3% in [5]; 64.4% in test [6]. Further, the growth is 66.6% in test [7], 47.2% in test [9] and 53.5% in test [8].

On to `CC(C)C(C(=O)CCN(C)C)c1ccc(Cl)cc1` (stereo unspecified), for which the growth is 88.6% in test [1]; 96.7% in test [2]; -90.7% (active) in [3]; 101% in [4]; 100% in test [5]; 106% in test [6]. The figures for the growth in [7] and in [8] were 103% and 92.5%, respectively.

With `COc1cccc(-n2cc(-c3nc(Cl)c4ccccc4n3)nn2)c1`, the growth in [1] was 107%; in test [2], 97.9%; in test [3], 104%; in test [4], 107%; in test [5] it was 105%; in test [6], 93.2%. The growth in test [7] is 108%; in test [9], 110%; in [8], 106%.

In the case of `C/C1=C\CCC2(C)OC2CC2CCC(C)(O)C(CC1)C2(C)C` (stereo unspecified), the growth in test [1] is 96.1%; in test [2], 104%; in test [3], 93.5%; in [4], 105%; in [5], 103%; in [6], 55.5%. Besides, the growth was 88.1% in [7] and 98.7% in [8].

On to `NC(=O)c1c(NC(=O)c2ccc(OCC3CCCO3)cc2)sc2c1CCCC2` (stereo unspecified), for which the growth is 105% in [1]; 134% in test [2]; 82.4% in test [3]; 96.6% in test [4]; 109% in [5]; 93.8% in [6]. In addition, the growth in test [7] is 100%; in test [8] it was 108%.

For `COc1ccc(/C=c2\sc3n(c2=O)C2C(NN=3)N(C)C(=O)N2C)cc1` (stereo unspecified), the growth is 9.2% (active) in test [1]; -34.6% (active) in test [2]; 25% in test [3]; 42.5% in test [4]; 71.3% in test [5]; -7.19% (active) in test [6]. Further, the growth is -16.6% (active) in [7] and 15.4% in [8].

Take `COc1ccc(-c2nnc(COc3ccc(NS(=O)(=O)c4ccc(OC)cc4)cc3F)o2)cc1`: the growth in [1] is 80.8%; in [2], 55.8%; in test [3] it was 78.6%; in test [4], 82.7%; in test [5], 84.6%; in test [6], 67.8%. In addition, the results for the growth in test [7], in test [9] and in [8] were 80.5%, 74.9% and 78.2%, respectively.

For the compound `COc1ccc(-c2nnc(COc3ccc(NC(=O)Nc4ccc(Cl)c(C(F)(F)F)c4)cc3F)o2)cc1`, the growth in test [1] is 13.2%; in [2], 16.9%; in [3], -1.11% (active); in test [4], -8.46% (active); in test [5], 20.5%; in [6], -3.88% (active). Besides, the growth in test [7] was 0.516% (active); in test [9], 30.3%; in test [8], 9.03% (active).

As for `CC(C)(C)c1cn2cccc(C(=O)N3CCN(CC(=O)Nc4ccc(Cl)cc4C(=O)c4ccccc4Cl)CC3)c2n1`, the growth in test [1] was 73.3%; in test [2], 33.5%; in test [3], 86.4%; in test [4] it was 73.5%; in [5], 85.8%; in test [6], -5.34% (active). In addition, the growth is 51.4% in [7] and 48.5% in [8].

In the case of `COc1cc(C2C=C(C)N=C3SC=CN32)cc(OC)c1OC` (stereo unspecified), the growth in test [1] is 112%; in [2], 123%; in test [3], 104%; in test [4], 100%; in test [5] it was 104%; in test [6], 108%. The growth in [7] is 116%; in [9] it was 102%; in test [8], 107%.

Take `Nc1nc(Cl)c2c(ncn2Cc2ccc(CCl)cc2)n1`: the growth in test [1] was 86.5%; in test [2], 117%; in test [3], 94.6%; in test [4], 88.2%; in test [5], 91.1%; in [6] it was 52.8%. Besides, the growth in test [7] is 82.5%; in test [8], 97.2%.

Regarding `Nc1nc(-c2cc3ccccc3o2)cc(=O)c(=O)[nH]1`, the growth was 108% in test [1]; 103% in [2]; 94.3% in [3]; 98.3% in test [4]; 96.5% in test [5]; 109% in [6]. In addition, the growth in [7] was 89.3%; in [8], 106%.

In the case of `COc1ccc(NC(=O)/N=c2\oc3c(OC)cccc3cc2-c2cc3ccccc3[nH]2)cc1`, the growth in [1] is 69.3%; in [2], 86.3%; in [3], 57.3%; in test [4] it was 36.3%; in test [5], 70%; in test [6], 52.1%. Moreover, the values for the growth in [7] and in test [8] were 35.3% and 93.5%, respectively.
